Here are results for 61 molecules from ChEMBL document CHEMBL3988442, “University of Dundee, Small-Polar-MMV Screening Library” (2021).

The campaign covered roughly 48,000 compounds. About 13,000 (27%) showed an effect of 50% or more. This is one part of the list.

The subject of the experiment is Wolbachia pipientis. Put plainly: Anti-Wolbachia Cell-Based Screen. In kind it is functional. More on the design: scale not given: in the data most compounds retested in dose-response had high values. The settings on record: 5 µM.
As for `CC(=O)N1Cc2ccccc2CC1C(=O)Nc1cc(C)ccn1` (stereo unspecified), the “Percent Effect” value is on record as -13.21%.
Then `Cn1c(CC2CCS(=O)(=O)C2)nnc1SCCOc1ccccc1F` (stereo unspecified), with 1.517%; and `c1ccc(CCN2CCCC2c2cncc(Nc3nncs3)n2)cc1` (stereo unspecified), with 77.51%.
`CN(Cc1nc(C2CC2)no1)C1CCCN(c2cccnn2)C1` (stereo unspecified): the “Percent Effect” value amounted to -5.639%.
Then `O=C(COCc1ccccc1)N1CCN(Cc2ccccc2F)C(=O)C1`, with -37.48%.
Then `COCc1cccc(NC(C)C(=O)N(C)Cc2cccc(F)c2)c1` (stereo unspecified), with -0.4154%.
As to `COCCN1CCO[C@H]2CN(Cc3cc[nH]n3)C[C@H]21.O=C(O)C(F)(F)F.O=C(O)C(F)(F)F`, the “Percent Effect” value turned out to be 90.56%.
Then `Cn1cc(CN(CC2(O)CCNC2)C2CCCCC2)cn1` (stereo unspecified), with 118.9%; and `CCOCC1CN(S(=O)(=O)N(C)C)Cc2cnn(CC)c21.O=C(O)C(F)(F)F` (stereo unspecified), with -6.757%; and `N#Cc1ncn(CCC(=O)Nc2ccc(Cl)cc2F)n1`, with 11.11%.
For the molecule `CC1=C[C@@H](CC#N)[C@H](C(C)C)C[C@H]1CC(=O)N1CCN(C)CC1`, the “Percent Effect” value is recorded as 13.63%.
Then `O=C(N[C@@H]1CCNC[C@H]1O)c1ccc(-c2ccc(F)cc2)cc1`, with 15.94%.
`c1csc(-c2noc(CC3CCCO3)n2)c1` (stereo unspecified): the “Percent Effect” value was 5.637%.
Then `Cc1cc(C2CCCN(C(=O)COc3cccc(F)c3)C2)n[nH]1` (stereo unspecified), with -5.532%; and `O=C(NCC1(CO)CC1)c1cccc2ccccc12`, with -22.57%; and `COc1nn(C)c2c1CCCN(S(=O)(=O)c1cccc(F)c1)C2`, with -2.811%.
The result for `O=C(COCC(F)(F)C(F)F)N1CCC2(CCCN(CC3CC3)C2=O)C1` (stereo unspecified) reads -8.945%; that for `COCCc1ncc(CN2CCC(Oc3ccccc3C)CC2)cn1`, 2.53%.
Then `CN(C)C(=O)Cc1ccccc1NCc1cc(C#N)ccc1F`, with 6.834%; and `Cc1c[nH]c(C2COCCN2C(=O)CCc2c(C)n[nH]c2C)n1` (stereo unspecified), with 111%; and `O=c1c2cccnc2cnn1CC(O)c1cccc(Cl)c1` (stereo unspecified), with -24.01%.
Consider `COc1cccc(CCC2CCCCN2)c1` (stereo unspecified), for which the “Percent Effect” value was 69.8%.
The result for `CC1(C)OCC(CNC(=O)c2cnn(-c3cccc(Cl)c3Cl)c2N)O1` (stereo unspecified) reads 190.2%; that for `Cc1cc(C)nc(NC(=O)C(C)Oc2ccc3c(c2)OCO3)n1` (stereo unspecified), 15.82%.
Turning to `Cc1nc(CN2CCN(c3nc4c(s3)c(C)nn4C)CC2)cs1`, the “Percent Effect” value was 119.2%.
Then `Cc1ccccc1CN1CC[C@@]2(O)CCN(C(=O)C3CCC3)C[C@H]2C1`, with -8.444%; and `CN(C)CC1CN(Cc2ccc3c(c2)OCO3)Cc2nccn2C1.O=C(O)C(F)(F)F.O=C(O)C(F)(F)F` (stereo unspecified), with 4.386%; and `O=C(NCCNc1cnccn1)c1scnc1Cl`, with 1.056%.
Then `Cc1nn(C)cc1C(=O)N1CCCn2nc(CN3CC[C@H](F)C3)cc2C1`, with 10.52%.
With `COCCC(=O)N1Cc2[nH]nc(COc3cccnc3)c2C1`, the “Percent Effect” value was found to be -7.677%.
Then `N#Cc1cccnc1NCc1cccnc1N1CCC(C(N)=O)CC1`, with -4.129%.
Then `COCCN1CCN(Cc2nccs2)[C@H]2CS(=O)(=O)C[C@H]21`, with -12.76%; and `Cc1cc(C(C)C(=O)N2CCCN(Cc3cscn3)CC2)c(C)o1` (stereo unspecified), with -21.53%.
Then `CN(C)CCNC(=O)c1nc2c(o1)CN(C(=O)c1cccnc1)C2.O=C(O)C(F)(F)F.O=C(O)C(F)(F)F`, with -13.48%; and `Nc1ccnc(-c2cc(NC3CCNCC3)nc3[nH]ccc23)c1`, with 10.25%.
As to `Cc1cccc(-n2cc(C(=O)N3CCn4c(C)nnc4C3)nn2)c1`, the “Percent Effect” value is on record as 7.104%.
On to `CN(C)C(=O)N1CCN(CCCc2ccccc2)[C@H]2CS(=O)(=O)C[C@H]21`, for which the “Percent Effect” value worked out at -9.893%.
With `CC(C)N(Cc1cccc(Cl)c1)Cc1nc2c(cnn2C)c(=O)[nH]1`, the “Percent Effect” value is listed as 119.9%.
Then `CCCc1nc(CN2CCN(CC(O)c3ccccc3)CC2)no1` (stereo unspecified), with -2.88%; and `CC(=O)N1CCC(C)(c2cc(C(=O)NCC3CC3)nc(C)n2)CC1`, with 107.8%.
Consider `O=S(=O)(C1CC1)N1CCC2(CN(c3ncccn3)C2)C1`, for which the “Percent Effect” value is recorded as -12.56%.
Then `COc1c(C2CCCN2C(=O)c2cc(Cl)c[nH]2)c(C)nn1C` (stereo unspecified), with 7.72%; and `CC(C)N1CCN(CCn2cnc3c(F)cccc3c2=O)CC1`, with -1.52%; and `FC(F)(F)Cn1ccnc1CN1CCCC1c1noc(C2CC2)n1` (stereo unspecified), with 2.411%.
Consider `CCN(Cc1nc2c(cnn2C)c(=O)[nH]1)c1cccc(Cl)c1`, for which the “Percent Effect” value is -0.7695%.
The result for `CN1CCCC(c2cccc(CCC(=O)NCC3(C)COC3)n2)C1` (stereo unspecified) reads 99.75%.
Then `CN(C)CCn1c(=O)n(C)c(=O)c2ccccc21.Cl`, with 110%; and `CC(C)(C)c1cc(CN2CCOCC(O)C2)n[nH]1` (stereo unspecified), with 40.36%; and `O=C1CNc2ncnc(Nc3cccc(Cn4cccn4)c3)c2N1`, with 129.6%.
Then `COc1ccccc1-c1ncc(CN2C[C@@H](N(C)C)[C@H](C(C)C)C2)s1`, with -33.52%.
Turning to `COc1ccc(C(=O)N2CC[C@@H](N3CCC(O)CC3)[C@H](O)C2)cc1C`, the “Percent Effect” value was -6.669%.
In the case of `N#Cc1ccc(N2CCC3(CC2)CC(N2CCOCC2)CO3)cc1.O=C(O)C(F)(F)F` (stereo unspecified), the “Percent Effect” value worked out at 99.84%.
As for `O=C(NCCNc1ncccn1)C1CCN(C(=O)C2CC2)CC1`, the “Percent Effect” value is 7.876%.
As for `CCc1ccccc1C(=O)NS(=O)(=O)CCCC#N`, the “Percent Effect” value came to -10.54%.
In the case of `Cc1nc(N)cc(C2CCN2CCOc2ccccc2)n1` (stereo unspecified), the “Percent Effect” value is reported as 153.2%.
For the molecule `CS(=O)(=O)N1CCCCC1CCc1ccc(O)cc1` (stereo unspecified), the “Percent Effect” value was 6.219%.
Regarding `Cc1noc(C2CCC3(CCN(C(=O)c4ccnnc4)CC3)O2)n1` (stereo unspecified), the “Percent Effect” value turned out to be 98.77%.
The result for `CCn1cnnc1C1CCN(C(=O)COCCc2ccccc2)CC1` reads 1.598%; that for `CCn1cnnc1C1CCN(C(=O)C(OC)c2ccccc2)CC1` (stereo unspecified), -2.664%.
Take `CC(C)c1ccc(-n2ncc(C(=O)NCC3COC(C)(C)O3)c2N)cc1` (stereo unspecified): the “Percent Effect” value came out at 161.1%.
The result for `CO[C@H]1C[C@@H]2CN(C(=O)c3cccc4c3OCCO4)C[C@@H]2C1` reads 78.24%.
